Data on 15 compounds can be found in PubChem BioAssay (NCI).

Each structure is given as a SMILES string. About 83,000 compounds went through this panel and 20% of them were active in at least one assay; those are over-represented in the sample as a whole.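 Growth was measured after 48 h exposure to one concentration of compound in 96-well plates. Values under 10 count as active.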 Unmarked numbers belong to inactive results. Active and inactive are the calls of the source.

This experiment deals with SK-MEL-2 melanoma. Description: NCI-60 one-dose screen, 48 h (100 = growth as untreated, 0 = no growth, -100 = all killed). To be noted: 10 µM unless noted.
Regarding `COc1ccc(-c2csc(NC(=O)CN3CCN(c4cc5c(cc4F)c(=O)c(C(=O)O)cn5C4CC4)CC3)n2)cc1`, the growth is -11.5% (active).

For the compound `O=C(O)c1ccc(=O)[nH]n1`, the growth was 116%.

In the case of `COc1ccc(-c2cc(NC(=O)Nc3ccc(O)cc3)no2)cc1`, the growth is 102%.

Turning to `CCN(CC)CCCNc1cc(OC)cc2nc3cc(Cl)ccc3nc12`, the growth was 3.9% (active).

`Clc1nc(Cl)c2c3c(sc2n1)CCCC3`: the growth is 20%.

With `CNCCCn1c2c(c3ccc([N+](=O)[O-])cc3c1=O)C(=O)c1cc(OC)cnc1-2`, the growth is -43.9% (active).

As for `C=C1CC2(OC1=O)C(=O)Nc1ccccc12` (stereo not given), the growth was 92.5%.

`CN1CCN(Cc2ccc(NC(=O)c3cncc(C#Cc4c(N)ncc5ccc(C#N)cc45)c3)cc2C(F)(F)F)CC1`: the growth is 57.4%.

Take `O=C1O[C@H]([C@H](O)CO)C(O)=C1O`: the growth is 104%.

With `COC(=S)SCN(CSC(=S)OC)c1ccc(Cl)cc1`, the growth was 106%.

In the case of `Cc1ccc(/C=C2\Oc3cc(OCC(=O)c4ccc(Cl)cc4)ccc3C2=O)cc1`, the growth is 79.2%.

Turning to `CCN(C(=O)CN1CCN(c2cc3c(cc2F)c(=O)c(C(=O)O)cn3C2CC2)CC1)c1nc(-c2ccc(OC)cc2)cs1`, the growth is 79.2%.

Take `OC(c1cc(-c2ccccc2)nc2ccc(Cl)cc12)C1CCCCN1` (stereo not given): the growth was 89.2%.

On to `CC#CC#Cc1cccc(=O)o1`, for which the growth is -47.3% (active).

As for `CNCc1cccc2c1OCCOCCOCCN(C)S(=O)(=O)c1ccc(cc1)-c1cnc(N)c(n1)C(=O)N2`, the growth was 56.7%.
